The list is not random: actives were taken first. Their share in the collection is about 5.2%.
GRIN3A LBD mod: binders of NR3A ligand-binding domain, primary screen, biophysical, differential scanning fluorimetry, uHTS; 340,000 tested, 2.5% active; NR3A LBD differential scanning fluorimetry, Tm shift; 0% = protein alone, 100% = glycine-bound protein; Tm shift relative to glycine control, % at 25 µM;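 active means melting temperature shift of at least 10% of the positive control shift, at one fixed dose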
Vif imaging: HIV Vif self-association inhibitors, primary screen, imaging, HEK293T, single point; inhibition, % at 7.49 µM; HEK293T cells, Vif self-association by quenched fluorescence, 24 h; 340,000 tested, 0.35% active; in the data active means inhibition above about 50%, passing the limit was not always enough
SMARCA2 act: SMARCA2 (BRM) function activators, primary screen, cell-based, luminescence, high throughput | MG213 cells, MMTV-luciferase reporter, dexamethasone, overnight | activation, % at 9.1 µM | 370,000 tested, 1% active | AID 652017, 2013; in the data active means activation above about 7.8%
NadD inh: inhibitors of S. aureus NadD, primary screen, biochemical, colorimetric, uHTS; Nicotinate-nucleotide adenylyltransferase NadD (Staphylococcus aureus N315); purified NadD enzyme, colorimetric absorbance read-out; inhibition, % at 20 µM; 360,000 tested, 0.78% active; AID 602399, 2012; in the data active means inhibition above about 26%
esBAF inh: Bmi1 luciferase reporter increase in mESCs, primary screen, esBAF inhibitor project, mouse ES cells, Bmi1 luciferase knock-in, single point; 24 h; 100% = twice the neutral-well signal; reporter increase, % at 12.5 µM; 350,000 tested, 2% active; AID 602393, 2012; in the data active means activation above about 40%;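 further: a rise in the Bmi1 reporter signal indicates esBAF inhibition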
SKN-1 inh: suppressors of acrylamide-induced Pgst-4::GFP reporter in worms, primary screen, SKN-1 inhibitor project, whole organism, uHTS, GFP/RFP fluorescence ratio, strain VP596. C. elegans VP596 Pgst-4::GFP/RFP ratio, 24 h. inhibition, % at 21.8 µM. 360,000 tested, 0.49% active;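 active means interference check ratio from 0.5 to 1.5 plus GFP to RFP signal ratio inhibition reaching or exceeding a fixed threshold, cut at about 30% in these data, passing the limit was not always enough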
Numbers stand for hits; - = inactive; ? = inconclusive; . = no result shown; ! = not active in a repeat.

SMILES	GRIN3A LBD mod	Vif imaging	SMARCA2 act	NadD inh	esBAF inh	SKN-1 inh
CO[C@@H]1CN(C)C(=O)c2ccc(NC(=O)C3CCCC3)cc2OC[C@H](C)N(CC2CC2)C[C@@H]1C	.	.	.	.	-	.
COc1ccccc1NC(=O)Cn1c(O)c(N=NC(=O)c2ccccc2O)c2ccccc21	-	116	-	-	-	-
C[C@@H](NC(=O)C[C@@H]1C[C@@H]2c3cc(NS(C)(=O)=O)ccc3O[C@@H]2[C@@H](CO)O1)c1ccccc1	.	.	.	.	-	.
CCN1CCN(CCOCCOc2ccccc2)CC1	-	-	-	-	-	-
O=C(OCc1cc(=O)n2ccsc2n1)c1ccccc1O	-	-	-	-	74	-
COc1ccc(C(=O)/C=C/Nc2cccc(C)n2)cc1OC	-	60	-	-	47	-
Cc1ccc(C)c(NC(=O)N2CCc3ccccc3C2)c1	-	-	-	-	-	-
O=C(N/N=C/c1ccc(-c2cccc(C(F)(F)F)c2)o1)c1ccccc1Br	15	-	-	-	-	-
COc1cc(C(=O)NCCc2cn3ccc(C)cc3n2)cc(OC)c1OC	-	96.4	-	-	-	-
Cc1ccc2oc(-c3cc(NC(=O)c4ncn[nH]4)ccc3O)nc2c1	-	-	-	-	-	-
COCCNC(=O)C[C@H]1C[C@@H]2c3cc(NC(=O)NC4CCCCC4)ccc3O[C@@H]2[C@H](CO)O1	.	.	.	.	-	.
CCn1nc(C)c(CN2CCC(n3nccc3NC(=O)Cc3ccccc3)CC2)c1C	14.1	-	-	-	-	-
O=C(c1ccccc1)C1OC1C(=O)c1ccccc1 (stereo not given)	-	72.9	-	-	53.1	-
COc1cccc(C(=O)N(c2ccc(C)cc2)C2C=CS(=O)(=O)C2)c1 (stereo not given)	-	-	7.9	-	.	-
CO[C@H]1CN(C)C(=O)c2ccc(NC(=O)C3CC3)cc2OC[C@H](C)N(C(=O)CN(C)C)C[C@H]1C	.	.	.	.	-	.
Cc1cc(C)c(S(=O)(=O)Nc2ccc3c4c(cccc24)CC3)c(C)c1	-	57	-	-	-	-
CCN(CC(=O)Nc1cc(Cl)cc(Cl)c1)CC(=O)NC1CCS(=O)(=O)C1 (stereo not given)	-	53.7	-	-	-	-
COc1cccc(C(=O)COc2ccc3ccc(=O)oc3c2)c1	16	-	-	-	-	-
N#Cc1cnc(Nc2ccc(F)cc2)nc1N	13	-	-	-	.	-
C[C@@H]1CN([C@H](C)CO)C(=O)c2cccc(NC(=O)C3CCOCC3)c2O[C@@H]1CN(C)S(=O)(=O)c1ccccc1	.	.	.	.	-	.
O=C(Nc1ccc2c(c1)OCO2)N[C@@H]1CC[C@@H](CCNC(=O)C2CCC2)O[C@@H]1CO	.	.	.	.	-	.
N/C(=N\OC(=O)c1cccs1)c1cccnc1	-	-	-	-	?	-
COCC(=O)N(C)C[C@H]1Oc2ncc(-c3ccc(F)cc3)cc2C(=O)N([C@H](C)CO)C[C@H]1C	.	.	.	.	-	.
Clc1ccc(CN=C2Nc3ccccc3CS2)cc1	-	-	-	-	55.6	-
CO[C@@H]1CN(C)C(=O)c2ccc(NS(=O)(=O)C3CCCCC3)cc2OC[C@@H](C)NC[C@@H]1C	.	.	.	.	-	.
SMILES	GRIN3A LBD mod	Vif imaging	SMARCA2 act	NadD inh	esBAF inh	SKN-1 inh
O=C(NCc1nc2ccccc2[nH]1)C1=C[C@@H](C2CCCCC2)C[C@@H](OCc2ccc(CO)cc2)O1	-	-	-	-	-	-
Brc1ccc(-c2noc(COc3ccc4ccccc4c3)n2)o1	-	-	-	-	-	-
Cc1ncc(CO)c(/C=N/NC(=S)Nc2ccc(Cl)c(Cl)c2)c1O	23	-	-	-	.	-
COc1ccc(-c2nc3c4ccccc4[nH]c(=O)n3n2)cc1	-	-	-	-	46	-
CCOc1ccc(Nc2nnc(SCc3nc4ccccc4c(=O)[nH]3)s2)cc1	-	-	-	-	-	-
O=C(N/N=C/c1cn(-c2cccs2)nc1-c1ccccc1)c1ccccc1Cl	14	-	-	-	.	-
Cc1ccc(C(=O)COC(=O)c2ccc(Cl)c(N)c2)s1	-	-	-	-	92	-
COc1cc(C)ccc1OCc1cc(C(=O)N(C)CCCN2CCOCC2)no1	-	-	-	-	73.6	-
Cn1c(SCC(=O)N2CCN(c3ccccc3)CC2)nnc1-c1ccncc1	11	-	-	-	-	-
O=[N+]([O-])c1cccc(-c2ncc3ccccn23)c1	-	-	-	-	.	-
O=S(=O)(c1cccc(C(F)(F)F)c1)c1ccc(O)cn1	11.0	-	-	-	.	-
O=[N+]([O-])c1ccc(CN2CCCCCC2)cc1	-	-	-	-	-	-
Cc1cc(N/N=C/c2c(O)ccc3ccccc23)nc(-c2ccccc2O)n1	14	-	-	-	.	-
COc1ccc(S(=O)(=O)N(CC(=O)NCC2CCCO2)c2ccc(Cl)cc2)cc1 (stereo not given)	-	-	-	-	-	-
CC(=O)c1ccc(NC(=O)Nc2ccc(Cl)cc2)cc1	30.9	-	-	-	65.6	-
Cn1c(CSc2nc3ccccc3s2)n[nH]c1=S	-	-	-	-	-	-
C[C@H](CO)N1C[C@H](C)[C@H](CN(C)Cc2ccc(C(=O)Nc3ccccc3N)cc2)Oc2ccc(NS(=O)(=O)c3ccc(F)cc3)cc2C1=O	.	.	.	.	-	.
CCC(=O)Nc1ccc2c(c1)OC[C@H](C)N(Cc1ccccc1OC)C[C@H](C)[C@H](OC)CN(C)C2=O	.	.	.	.	-	.
CCNc1oc(COc2ccccc2F)nc1C#N	-	.	-	-	52	-
CCOC(=O)c1ccc(N2C(=O)c3n[nH]c(-c4ccco4)c3C2c2cccc([N+](=O)[O-])c2)cc1 (stereo not given)	24	-	-	-	-	-
NNc1nc(Nc2ccccc2)nc(Nc2ccccc2)n1	-	-	-	-	-	-
COc1ccc(NC(=O)CN2C(=O)/C(=C3\SC(=S)N(CCC(=O)O)C3=O)c3ccccc32)cc1	-	-	.	51	-	-
CCOC(=O)C(=O)NCc1ccc(/C=C2/N=C(C)C(C(=O)OCC)=C2O)o1	-	-	-	-	.	-
Cn1cc(Cl)c(C(=O)Nc2cccc(Cl)c2Cl)n1	-	-	-	-	70.8	-

Source: PubChem BioAssay (several laboratories)
